HepG2 tox-1: qHTS for Inhibitors of TGF-b: Cytotox Counterscreen; HepG2 CAGA-GFP viability, ATP luminescence, 18 h; Potency, µM (doses to about 46.1 µM), most hits filed as cytotoxic; hit rate 0.76% among 410,000; AID 588856, 2011
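CellTiter-Glo luminescence gave cytotoxicity after 18 hours at 37 degrees C. The cells were HepG2 CAGA-GFP in 1% FBS DMEM, stimulated with 500 pg/mL TGF-beta after compound addition. %Activity was normalised to no-cell wells (complete cell-killing) and DMSO (no toxicity), and curves were fitted and classified.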
TGFb inhibitor: qHTS for Inhibitors of TGF-b; Potency, µM (series often up to 46.1 µM), actives largely listed as inhibitors; HepG2 CAGA-GFP TGF-b/SMAD3 reporter, GFP fluorescence, 18 h; TGF-beta stimulated, 500 pg/mL final; hit rate 1.2% among 410,000; further: nearly all actives have a fitted effect of over 65% in size
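HEPG2 CAGA-GFP, 1000 cells/well; 2 h settle, 37 C; cpd via pin tool; TGF-b 500 pg/mL final; 18 h, 37 C; GFP imaging ex488/em500-530; %Activity normalised to -TGF-b and +DMSO controls; CRC fit, curve class.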
S2 tox: Viability Counterscreen for Primary qHTS for Inhibitors of ATXN expression; S2 cells (HEK-293 line with an ATXN2-luciferase reporter) viability, CellTiter-Fluor protease fluorescence, 24 h; Potency, µM (doses to about 56.7 µM), hits mostly cytotoxic; hit rate 0.49% among 400,000; AID 651635, 2014; further: nearly all actives have a fitted effect of over 40% in size
GLP1R ag: qHTS of GLP-1 Receptor Agonists; HEK293 GLP-1R CRE-luciferase, luminescence, 4-6 h; cells express a hypersensitive GLP-1R form; Potency, µM (highest dose often 45.6 µM), usual class: activators; AID 624172, 2012; hit rate 0.007% among 380,000
Target sequence (P43220 whole entry, looked up): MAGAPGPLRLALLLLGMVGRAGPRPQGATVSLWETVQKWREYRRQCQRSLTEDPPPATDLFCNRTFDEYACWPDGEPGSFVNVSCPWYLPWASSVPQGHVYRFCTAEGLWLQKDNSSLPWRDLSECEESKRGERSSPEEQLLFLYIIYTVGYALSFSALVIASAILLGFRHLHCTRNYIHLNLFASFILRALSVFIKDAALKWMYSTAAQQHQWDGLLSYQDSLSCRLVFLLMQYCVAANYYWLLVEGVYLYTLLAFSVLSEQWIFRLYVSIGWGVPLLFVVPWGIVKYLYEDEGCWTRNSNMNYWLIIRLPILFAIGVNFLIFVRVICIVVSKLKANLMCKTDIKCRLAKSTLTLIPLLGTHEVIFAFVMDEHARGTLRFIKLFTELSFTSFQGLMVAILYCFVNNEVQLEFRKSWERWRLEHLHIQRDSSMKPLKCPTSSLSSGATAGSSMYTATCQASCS
ATXN2 expr inh: Primary qHTS for Inhibitors of ATXN expression; hit rate 0.72% among 360,000; AID 1745845, 2022; HEK-293 ATXN2-luciferase reporter, luminescence, 24 h; Potency, µM (top dose mostly 57 µM), hits mostly inhibitors; further: nearly all actives have a fitted effect of over 55% in size
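ATXN2-luciferase reporter cells (luciferase flanked by upstream and downstream ATXN2 gene portions) were treated 24 h at 37 °C with compounds at up to 57 uM. SteadyGlo luminescence gave expression; GF-AFC fluorescence gave viability.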
GLP-1R inv ag: qHTS of GLP-1 Receptor Inverse Agonists (Inhibition Mode); HEK293 GLP-1R CRE-luciferase, luminescence, 24 h; GLP-1R form is constitutively active; hit rate 1.6% among 410,000; Glucagon-like peptide 1 receptor (Homo sapiens), P43220; Potency, µM (highest dose often 38.3 µM), most hits filed as inhibitors; further: nearly all actives have a fitted effect of over 55% in size
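qHTS in 1536-well format: reporter HEK293 cells expressing constitutive GLP-1R activity in DMEM + 10% Nu serum, 24 hr with compounds at 37 deg C, luminescence read after 12 min with detection reagent.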
TGFb CAGA inh: qHTS for Inhibitors of TGF-b: Confirmation of Cherry Picks | hit rate 63% among 1,600 | shares compounds with TGFb inhibitor | Potency, µM (series often up to 46.1 µM), hits mostly inhibitors | HepG2 CAGA-GFP TGF-b reporter, GFP fluorescence, 18 h; cells stimulated with TGF-beta, 500 pg/mL; further: nearly all actives have a fitted effect of over 65% in size
HepG2 tox-2: qHTS for Inhibitors of TGF-b: Cytotox Counterscreen for Cherry Picks; shares compounds with TGFb inhibitor; HepG2 CAGA-GFP viability, ATP luminescence, 18 h; cells stimulated with TGF-beta, 500 pg/mL; Potency, µM (titrated, usually from 46.1 µM), most hits filed as inhibitors; hit rate 27% among 1,600; AID 720535, 2013; further: nearly all actives have a fitted effect of over 70% in size
TGFb CCL64 inh: qHTS for Inhibitors of TGF-b: CCL64 Cells Orthogonal Assay for Cherry Picks; shares compounds with TGFb inhibitor; CCL64 CAGA-GFP reporter, TGF-b stimulated, GFP fluorescence, 18 h; Potency, µM (titrated, usually from 46.1 µM), actives largely listed as inhibitors; hit rate 41% among 1,600; further: nearly all actives have a fitted effect of over 65% in size
TGFb COP inh: qHTS for Inhibitors of TGF-b: Hit Validation in HepG2 Cells using COP promoter; shares compounds with TGFb inhibitor; HepG2 COP-GFP TGF-b reporter, GFP fluorescence, 18 h; cells stimulated by added recombinant TGF-beta; Potency, µM (highest dose often 46.1 µM), most hits filed as inhibitors; hit rate 3% among 1,600; further: nearly all actives have a fitted effect of over 70% in size
Numbers stand for hits; n = inactive; u = inconclusive; x = no result given. Hits are enriched below; roughly 3.7% of the tested compounds scored in any of these assays. The call rests on the fitted dose curve; in most records, active means well fitted curve in the direction sought with a large enough effect; inconclusive means small, poorly fitted or top-dose-only effect, or another doubt; inactive means no such curve, though single readings can be large; an effect the other way counts as inactive or inconclusive.

SMILES	HepG2 tox-1	TGFb inhibitor	S2 tox	GLP1R ag	ATXN2 expr inh	GLP-1R inv ag	TGFb CAGA inh	HepG2 tox-2	TGFb CCL64 inh	TGFb COP inh
COc1ccc(Nc2nc(-c3ccccc3)nc3ccccc23)cc1	n	u	u	n	n	u	u	n	u	n
O=C1[C@@H](Oc2ccccc2)[C@@H](c2cnc3ccccc3c2)N1c1ccccc1	n	11µM	u	n	n	u	21µM	n	16µM	n
O=C(/C=C/c1cccc([N+](=O)[O-])c1)c1ccc([N+](=O)[O-])o1	4.5µM	1.3µM	3.5µM	n	u	n	2.9µM	8.2µM	1.6µM	u
Cc1cn2c(=O)cc(COC(=O)c3cccc(NC(=O)c4ccc(C(C)(C)C)cc4)c3)nc2s1	n	n	x	x	x	n	x	x	x	x
CC(C)(C)S(=O)(=O)/C(C#N)=N/Nc1ccc(Cl)cc1	n	u	u	n	u	n	13µM	u	u	n
Cc1ccc(S(=O)(=O)Nc2cccc3cccnc23)cc1	n	4µM	u	n	5.6µM	u	16µM	n	8.2µM	n
O=S(=O)(NCCOc1ccccc1Cl)c1ccc2oc3ccccc3c2c1	n	16µM	n	n	n	u	18µM	u	u	n
COc1ccc(NS(=O)(=O)c2cc(NC(=O)CNC(=O)c3cccc(OC)c3)ccc2C)cc1	n	u	n	n	n	n	u	n	u	n
COc1ccc(-c2[nH]ncc2-c2ccc(Cl)cc2)c(O)c1	n	10µM	n	n	n	u	u	n	u	n
CCCCCCCCCC[n+]1ccc(/C=C/c2c(C)[nH]c3ccccc23)cc1	n	n	x	x	x	x	x	x	x	x
Cc1ccccc1Sc1ncnc2onc(C)c12	n	u	n	n	n	u	x	x	x	x
CC(NC(=O)CC(c1ccccc1)c1cc(Cl)ccc1O)c1ccccc1 (stereo not drawn)	n	16µM	u	n	n	u	u	23µM	18µM	n
NC1=NC[C@@H](Cc2ccc(O)cc2)N1CCC12CC3CC(CC(C3)C1)C2	n	10µM	u	n	u	8.9µM	n	n	n	n
CC(=O)Nc1ccc(NC2=C(Cl)C(=O)c3ccccc3C2=O)cc1	3.5µM	3.5µM	x	n	u	n	5.2µM	15µM	2.9µM	u
CCCCC(=O)NC(c1ccco1)c1cc(Cl)c2cccnc2c1O (stereo not drawn)	n	u	x	n	u	u	x	x	x	x
N#Cc1ccc(NC(=O)Nc2ccccc2Br)c2n[nH]nc12	x	x	x	x	n	x	x	x	x	x
Cc1sc2ncnc(N3CCC(C(=O)Nc4nc(-c5cccs5)cs4)CC3)c2c1C	n	u	u	n	n	n	7.3µM	u	u	n
O=C1NC(Cc2ccc(O)cc2)c2nc3ccc(Cl)cc3c(=O)n2-c2cc3ccccc3cc21 (stereo not drawn)	n	7.9µM	u	n	u	u	8.2µM	u	5.8µM	n
CC(C)(C)CC(=O)OCC(=O)[C@@]12OC(C)(C)O[C@@H]1C[C@H]1[C@@H]3CCC4=CC(=O)C=C[C@]4(C)[C@@]3(F)[C@@H](O)C[C@]12C	x	x	x	n	x	x	x	x	x	x
O=C(O)Cn1nc(N2CCN(c3ccccc3)CC2)ccc1=O	n	n	n	n	n	n	x	x	x	x
C[C@H](c1ccccc1)N1C[C@@H](COCc2ccccc2)Oc2cc(N3CC[C@H](O)C3)ccc2S1(=O)=O	x	x	u	n	n	u	x	x	x	x
CC1(C)OC(=O)C2(Cc3cc(C(F)(F)F)ccc3N3CCCCC32)C(=O)O1 (stereo not drawn)	n	n	x	x	x	x	x	x	x	x
Cc1nc([N+](=O)[O-])cn1CC(=O)c1ccc2c(c1)OCCCO2	n	n	x	x	x	x	x	x	x	x
CC(=O)C[C@H]1c2cc(F)cc(F)c2S(=O)(=O)N1C1CCN(Cc2ccccc2)CC1	n	n	x	x	x	x	x	x	x	x
CC(C)c1nn2c(=O)cc(COC(=O)c3ccc(NC(=O)CCc4ccccc4)cc3)nc2s1	n	n	x	x	x	n	x	x	x	x
SMILES	HepG2 tox-1	TGFb inhibitor	S2 tox	GLP1R ag	ATXN2 expr inh	GLP-1R inv ag	TGFb CAGA inh	HepG2 tox-2	TGFb CCL64 inh	TGFb COP inh
O=C(NCC1CC1)c1ccc(Nc2nc3ccc(Br)cc3[nH]2)cc1	n	10µM	u	n	n	u	u	u	u	n
O=C1C(Cl)=C(Nc2ccc3cn[nH]c3c2)C(=O)c2ccccc21	1.1µM	0.63µM	14µM	n	20µM	u	1.6µM	3.3µM	4.6µM	6.5µM
CNc1c(Br)cc(/C=C2\C=Cc3ccccc32)cc1Br	n	u	x	x	x	x	x	x	x	x
O=C(Cn1cc(SCc2ccc(Cl)cc2)c2ccccc21)N1CCCC1	n	n	x	x	x	u	x	x	x	x
Cc1ccccc1OCC(O)Cn1c(=N)n(Cc2ccccc2)c2ccccc21 (stereo not drawn)	7.9µM	7.1µM	32µM	n	u	8.9µM	u	u	u	n
O=C1C=C(Nc2ccccc2)C(=O)c2ccccc21	5µM	4µM	u	n	n	n	6.5µM	15µM	u	n
Cc1ccnc2ccc([N+](=O)[O-])cc12	n	u	x	x	x	x	x	x	x	x
CC(C)c1ccc(CN2CCN(C(=O)CSc3nnnn3C3CC3)CC2)cc1	n	u	n	n	n	u	n	n	n	n
CCSc1nc2c([nH]c3ccccc32)c(=O)n1-c1cccc(OC)c1	n	u	n	n	n	u	x	x	x	x
CC12C=CC(=O)C=C1CCC1C2C(O)CC2(C)C1CCC2(O)C(=O)COC(=O)CCC(=O)O (stereo not drawn)	x	x	x	n	x	x	x	x	x	x
C#Cc1ccc(NC(=O)C2(C)CCN2C(=O)c2ccccc2CCc2ccccc2)cc1 (stereo not drawn)	n	u	n	n	n	u	u	n	u	n

Source: PubChem BioAssay
